Holding throughout (assay): DAPPL (digital affinity profiling via proximity ligation, sequencing); 10 mM Tris-HCl pH 7.5, 50 mM NaCl, 1 mM DTT, 4% glycerol, room temperature, 30 min; GST-TFs on glutathione beads, 16-mer random dsDNA library, 0.1% formaldehyde crosslink after washing; high values mean tight binding
Conditions in all cases: protein: recombinant; tags: N-terminal GST; dsDNA, one strand shown

One experiment concerns the target T1, FLI1 (Homo sapiens, UniProt Q01543 1-452).
T1 sequence: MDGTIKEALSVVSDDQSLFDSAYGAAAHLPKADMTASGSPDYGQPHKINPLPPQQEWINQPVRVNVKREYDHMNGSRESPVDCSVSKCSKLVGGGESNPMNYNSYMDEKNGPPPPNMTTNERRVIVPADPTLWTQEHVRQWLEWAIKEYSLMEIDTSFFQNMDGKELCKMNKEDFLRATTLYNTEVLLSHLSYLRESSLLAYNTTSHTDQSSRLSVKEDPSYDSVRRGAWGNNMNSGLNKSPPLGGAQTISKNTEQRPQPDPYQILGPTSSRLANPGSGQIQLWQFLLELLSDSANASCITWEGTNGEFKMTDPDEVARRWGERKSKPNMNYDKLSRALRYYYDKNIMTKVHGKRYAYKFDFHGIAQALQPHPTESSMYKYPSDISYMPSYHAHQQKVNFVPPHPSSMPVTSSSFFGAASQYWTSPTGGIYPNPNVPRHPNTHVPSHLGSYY
In short, it runs like this: (§1)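 Binding signal is defined as a hexamer's read frequency for one factor over its frequency for the tag-only sample. To obtain reads, GST-fused human transcription factors were expressed in yeast, captured on glutathione beads, barcoded with DNA and pooled with that sample. Pools met 200 nmole of a 16-mer random double-stranded DNA library in Tris/NaCl/DTT/glycerol buffer for 30 min at room temperature before washing, 0.1% formaldehyde crosslinking, proximity ligation (BsaI/T4 ligase, 1 h, 37 °C), PCR and Illumina NextSeq500 sequencing.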

The target in another experiment is T2, ELK1 (Homo sapiens, UniProt P19419 1-428).
T2 sequence: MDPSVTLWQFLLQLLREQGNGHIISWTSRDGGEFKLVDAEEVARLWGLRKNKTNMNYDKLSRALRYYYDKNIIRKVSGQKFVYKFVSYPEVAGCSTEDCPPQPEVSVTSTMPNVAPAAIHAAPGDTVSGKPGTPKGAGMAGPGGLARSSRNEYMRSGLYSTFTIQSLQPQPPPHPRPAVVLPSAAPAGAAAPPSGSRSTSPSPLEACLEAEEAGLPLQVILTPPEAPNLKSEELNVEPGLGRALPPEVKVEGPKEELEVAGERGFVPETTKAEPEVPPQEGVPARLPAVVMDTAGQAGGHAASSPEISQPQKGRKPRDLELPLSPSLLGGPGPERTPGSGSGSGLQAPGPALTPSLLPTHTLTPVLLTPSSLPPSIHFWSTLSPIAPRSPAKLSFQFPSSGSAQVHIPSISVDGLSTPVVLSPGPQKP
In short, it runs like this: as §1

A further experiment has as its target T3, GABPA (Homo sapiens, UniProt Q06546 1-454).
T3 sequence: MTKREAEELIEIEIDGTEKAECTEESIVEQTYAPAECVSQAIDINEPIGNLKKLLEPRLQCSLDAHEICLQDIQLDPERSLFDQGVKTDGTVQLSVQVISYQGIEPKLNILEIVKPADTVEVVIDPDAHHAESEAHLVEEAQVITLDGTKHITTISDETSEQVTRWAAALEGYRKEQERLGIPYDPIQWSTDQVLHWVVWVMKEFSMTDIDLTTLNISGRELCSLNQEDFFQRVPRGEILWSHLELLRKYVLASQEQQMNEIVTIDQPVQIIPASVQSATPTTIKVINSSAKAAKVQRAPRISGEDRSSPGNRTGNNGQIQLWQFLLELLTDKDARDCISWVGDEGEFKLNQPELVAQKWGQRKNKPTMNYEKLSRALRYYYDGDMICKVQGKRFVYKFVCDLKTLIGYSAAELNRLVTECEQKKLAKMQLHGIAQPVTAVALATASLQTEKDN
In short, it runs like this:
as §1

The next experiment concerns the target T4, ERG (Homo sapiens, UniProt P11308 1-479).
T4 sequence: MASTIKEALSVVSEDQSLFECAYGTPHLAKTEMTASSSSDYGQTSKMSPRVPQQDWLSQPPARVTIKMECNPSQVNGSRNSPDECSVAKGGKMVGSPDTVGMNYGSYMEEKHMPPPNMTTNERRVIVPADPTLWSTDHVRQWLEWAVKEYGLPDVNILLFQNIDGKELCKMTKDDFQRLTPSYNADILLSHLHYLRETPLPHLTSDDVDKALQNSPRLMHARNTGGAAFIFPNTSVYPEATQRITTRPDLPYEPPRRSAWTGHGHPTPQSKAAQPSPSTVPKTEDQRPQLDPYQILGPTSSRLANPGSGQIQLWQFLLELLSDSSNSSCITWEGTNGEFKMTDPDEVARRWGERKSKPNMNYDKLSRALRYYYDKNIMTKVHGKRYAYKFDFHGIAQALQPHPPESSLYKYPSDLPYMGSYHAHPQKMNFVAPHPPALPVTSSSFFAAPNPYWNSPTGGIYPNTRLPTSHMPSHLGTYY
In short, it runs like this: as §1

Another experiment deals with ELF1 (Homo sapiens, UniProt P32519 1-619). The gist of the method: as §1
The next experiment addresses T5, EHF (Homo sapiens, UniProt Q9NZC4 1-300).
T5 sequence: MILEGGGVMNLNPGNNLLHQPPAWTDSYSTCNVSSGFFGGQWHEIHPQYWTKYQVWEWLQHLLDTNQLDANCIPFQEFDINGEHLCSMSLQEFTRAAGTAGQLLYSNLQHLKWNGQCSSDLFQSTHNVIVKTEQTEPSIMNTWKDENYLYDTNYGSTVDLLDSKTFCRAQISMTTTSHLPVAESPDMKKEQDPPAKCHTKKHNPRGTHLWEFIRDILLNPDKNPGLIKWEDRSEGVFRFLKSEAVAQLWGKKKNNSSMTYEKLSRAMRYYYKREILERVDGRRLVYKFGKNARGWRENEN
The gist of the method:
as §1

Another experiment concerns the target SPI1 (Homo sapiens, UniProt P17947 1-270). In short, it runs like this: as §1
Another experiment has as its target SPIB (Homo sapiens, UniProt Q01892 1-262). The gist of the method:
as §1

In another experiment the target is T6, ELK3 (Homo sapiens, UniProt P41970 1-407).
T6 sequence: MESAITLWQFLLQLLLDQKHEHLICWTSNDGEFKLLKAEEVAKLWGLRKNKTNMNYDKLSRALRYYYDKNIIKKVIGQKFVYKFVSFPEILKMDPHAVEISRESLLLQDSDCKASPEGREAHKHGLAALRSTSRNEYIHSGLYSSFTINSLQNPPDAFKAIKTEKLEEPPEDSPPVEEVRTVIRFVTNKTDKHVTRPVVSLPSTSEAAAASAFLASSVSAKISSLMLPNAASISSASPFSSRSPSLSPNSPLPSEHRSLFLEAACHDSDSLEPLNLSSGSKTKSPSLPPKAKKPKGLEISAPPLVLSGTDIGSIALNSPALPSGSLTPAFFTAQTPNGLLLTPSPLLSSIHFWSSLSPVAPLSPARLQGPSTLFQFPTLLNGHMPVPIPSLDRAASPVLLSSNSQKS
The gist of the method: as §1

7 sequences from paper PMC7862700, “An all-to-all approach to the identification of sequence-specific readers for epigenetic DNA modifications on cytosine” can be followed below.

Sequence of SPIB (Q01892 whole entry): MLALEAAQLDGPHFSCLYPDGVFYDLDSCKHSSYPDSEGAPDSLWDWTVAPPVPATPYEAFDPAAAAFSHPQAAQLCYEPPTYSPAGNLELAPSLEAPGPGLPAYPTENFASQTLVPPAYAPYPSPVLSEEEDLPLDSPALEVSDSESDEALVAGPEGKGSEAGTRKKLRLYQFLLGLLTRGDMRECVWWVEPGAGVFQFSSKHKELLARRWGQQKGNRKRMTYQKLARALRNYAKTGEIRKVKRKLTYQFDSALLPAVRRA
Sequence of ELF1 (P32519 whole entry): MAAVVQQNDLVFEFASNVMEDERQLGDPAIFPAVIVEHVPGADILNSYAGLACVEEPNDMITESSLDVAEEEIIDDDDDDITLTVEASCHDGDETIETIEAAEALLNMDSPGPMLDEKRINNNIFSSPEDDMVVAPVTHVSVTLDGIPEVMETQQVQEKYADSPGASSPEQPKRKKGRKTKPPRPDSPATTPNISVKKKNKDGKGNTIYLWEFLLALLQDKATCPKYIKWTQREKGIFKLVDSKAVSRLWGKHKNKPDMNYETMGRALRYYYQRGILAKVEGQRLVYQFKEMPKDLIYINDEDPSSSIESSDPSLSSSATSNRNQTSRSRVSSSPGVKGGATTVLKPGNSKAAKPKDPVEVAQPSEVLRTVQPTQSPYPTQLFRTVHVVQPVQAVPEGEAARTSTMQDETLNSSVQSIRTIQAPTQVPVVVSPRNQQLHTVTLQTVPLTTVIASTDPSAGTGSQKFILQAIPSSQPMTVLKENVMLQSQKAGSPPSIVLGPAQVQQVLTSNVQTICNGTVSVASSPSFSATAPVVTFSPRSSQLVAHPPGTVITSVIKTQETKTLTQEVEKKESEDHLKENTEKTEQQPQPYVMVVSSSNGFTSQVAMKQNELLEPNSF

Turning to ATGTTC, the binding signal in the experiment with FLI1 was 1.19 fold enrichment (6-mer frequency, TF over GST control); with ELK1 it was 1.28 fold enrichment (6-mer frequency, TF over GST control); in the experiment with GABPA, 1.18 fold enrichment (6-mer frequency, TF over GST control); in the experiment with ERG, 1.21 fold enrichment (6-mer frequency, TF over GST control); with ELF1, 1.21 fold enrichment (6-mer frequency, TF over GST control); with EHF, 1.34 fold enrichment (6-mer frequency, TF over GST control). The binding signal with SPI1 is 1.2 fold enrichment (6-mer frequency, TF over GST control); with SPIB, 1.22 fold enrichment (6-mer frequency, TF over GST control); with ELK3, 1.14 fold enrichment (6-mer frequency, TF over GST control).
In the case of AATCCC, the binding signal with FLI1 was 1.36 fold enrichment (6-mer frequency, TF over GST control); with ELK1, 1.36 fold enrichment (6-mer frequency, TF over GST control); with GABPA, 1.38 fold enrichment (6-mer frequency, TF over GST control); with ERG, 1.42 fold enrichment (6-mer frequency, TF over GST control); with ELF1, 1.35 fold enrichment (6-mer frequency, TF over GST control); with EHF, 1.39 fold enrichment (6-mer frequency, TF over GST control). In addition, the binding signal is 1.26 fold enrichment (6-mer frequency, TF over GST control) with SPI1; 1.32 fold enrichment (6-mer frequency, TF over GST control) with SPIB; 1.13 fold enrichment (6-mer frequency, TF over GST control) with ELK3.
On to ATGACG, for which the binding signal was 1.28 fold enrichment (6-mer frequency, TF over GST control) with FLI1; 1.44 fold enrichment (6-mer frequency, TF over GST control) with ELK1; 1.37 fold enrichment (6-mer frequency, TF over GST control) with GABPA; 1.29 fold enrichment (6-mer frequency, TF over GST control) in the experiment with ERG; 1.34 fold enrichment (6-mer frequency, TF over GST control) with ELF1; 1.21 fold enrichment (6-mer frequency, TF over GST control) with EHF. The binding signal with SPI1 was 1.32 fold enrichment (6-mer frequency, TF over GST control); with SPIB, 1.43 fold enrichment (6-mer frequency, TF over GST control); with ELK3, 1.39 fold enrichment (6-mer frequency, TF over GST control).
With CCTCCC, the binding signal with FLI1 is 1.42 fold enrichment (6-mer frequency, TF over GST control); with ELK1, 1.43 fold enrichment (6-mer frequency, TF over GST control); in the experiment with GABPA, 1.45 fold enrichment (6-mer frequency, TF over GST control); in the experiment with ERG, 1.47 fold enrichment (6-mer frequency, TF over GST control); with ELF1, 1.54 fold enrichment (6-mer frequency, TF over GST control); with EHF, 1.57 fold enrichment (6-mer frequency, TF over GST control). The binding signal is 1.48 fold enrichment (6-mer frequency, TF over GST control) in the experiment with SPI1; 1.48 fold enrichment (6-mer frequency, TF over GST control) in the experiment with SPIB; 1.45 fold enrichment (6-mer frequency, TF over GST control) with ELK3.
Turning to TTGGCA, the binding signal with FLI1 is 1.15 fold enrichment (6-mer frequency, TF over GST control); with ELK1, 1.23 fold enrichment (6-mer frequency, TF over GST control); in the experiment with GABPA it was 1.08 fold enrichment (6-mer frequency, TF over GST control); with ERG, 1.15 fold enrichment (6-mer frequency, TF over GST control); with ELF1, 1.13 fold enrichment (6-mer frequency, TF over GST control); with EHF, 1.08 fold enrichment (6-mer frequency, TF over GST control). Further, the binding signal with SPI1 is 1.16 fold enrichment (6-mer frequency, TF over GST control); in the experiment with SPIB it was 1.15 fold enrichment (6-mer frequency, TF over GST control); with ELK3 it was 1.17 fold enrichment (6-mer frequency, TF over GST control).
Take TCTCCC: the binding signal was 1.66 fold enrichment (6-mer frequency, TF over GST control) in the experiment with FLI1; 1.68 fold enrichment (6-mer frequency, TF over GST control) with ELK1; 1.74 fold enrichment (6-mer frequency, TF over GST control) with GABPA; 1.54 fold enrichment (6-mer frequency, TF over GST control) with ERG; 1.63 fold enrichment (6-mer frequency, TF over GST control) with ELF1; 1.73 fold enrichment (6-mer frequency, TF over GST control) in the experiment with EHF. Further, the binding signal in the experiment with SPI1 is 1.47 fold enrichment (6-mer frequency, TF over GST control); with SPIB, 1.71 fold enrichment (6-mer frequency, TF over GST control); with ELK3, 1.75 fold enrichment (6-mer frequency, TF over GST control).
Turning to TTGGTT, the binding signal is 1.51 fold enrichment (6-mer frequency, TF over GST control) in the experiment with FLI1; 1.38 fold enrichment (6-mer frequency, TF over GST control) in the experiment with ELK1; 1.45 fold enrichment (6-mer frequency, TF over GST control) with GABPA; 1.37 fold enrichment (6-mer frequency, TF over GST control) in the experiment with ERG; 1.39 fold enrichment (6-mer frequency, TF over GST control) in the experiment with ELF1; 1.4 fold enrichment (6-mer frequency, TF over GST control) in the experiment with EHF. Moreover, the binding signal with SPI1 was 1.43 fold enrichment (6-mer frequency, TF over GST control); with SPIB it was 1.47 fold enrichment (6-mer frequency, TF over GST control); with ELK3 it was 1.43 fold enrichment (6-mer frequency, TF over GST control).
